KB-V1 cytotox = KB-V1 MDR subline cytotoxicity; KB-V1 MDR cells viability, CellTiter-Glo, 72 h; Potency, µM (doses to about 46.1 µM), usual class: cytotoxic; 400,000 tested, 3.4% active; AID 1347076; further: potency means the concentration at half of the fitted maximal effect; nearly all actives have a fitted effect of over 60% in size
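Following 72 h at 37 degrees C with compound, KB-V1 cell viability was read by CellTiter-Glo luminescence, medium being phenol-red-free DMEM plus 10% FBS; concentration-response parameters came from normalized, curve-fitted qHTS data.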
HT1080-NT tox = kills 2HG-producing HT-1080-NT fibrosarcoma cells; 360,000 tested, 1.6% active; Potency, µM (highest dose often 46.1 µM), without a hit: at the highest dose activity, negative = less viability, most hits filed as cytotoxic; HT-1080-NT fibrosarcoma viability, CellTiter-Glo ATP luminescence, 48 h;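 further: NT is the 2HG producing partner of a matched IDH1 knockdown line; potency means the concentration at half of the fitted maximal effect; 0% = DMSO-treated cells and -100% = media-only wells without cells; nearly all actives have a fitted effect of over 55% in size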
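A 48-hour cytotoxicity screen used HT-1080-NT cells plated 2 hours before compound delivery. ATP-based CellTiter-Glo luminescence measured viability, normalized to DMSO and no-cell controls.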
IL1B secr inh = inflammasome signaling inhibition, IL-1 beta readout | AID 743279 | THP-1 LPS/ATP IL-1B secretion, AlphaLISA, 16 h; hits give low values | activity change, % at 57.5 µM | 360,000 tested, 4.7% active; in the data active means activity change below about -50%; inconclusive means mostly about -30% to -49%
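Secreted IL-1B measured by AlphaLISA bead assay after 16 h compound exposure of THP-1 cells; compounds (final up to 57.5 uM) added 1 h before LPS (250 ng/mL) and ATP (1.25 mM) stimulation; lower signal means less secretion.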
HT1080 IDH1KD tx = kills HT-1080 cells with IDH1 knockdown | HT-1080 IDH1 knockdown viability, ATP luminescence, 48 h | Potency, µM (doses to about 46.1 µM), inactives show at the top dose activity, negative = toxicity, most hits filed as cytotoxic | 360,000 tested, 2% active;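 further: potency means the concentration at half of the fitted maximal effect; 0% = DMSO wells and -100% = cell-free medium wells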
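Viability of IDH1-knockdown HT-1080 fibrosarcoma cells was assessed by CellTiter-Glo after 48 h at 37 °C with titrated compound; concentration-effect curves were classified by fit quality and response size.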
KB-3-1 cytotox = kills parental KB-3-1 adenocarcinoma cells; KB-3-1 viability, CellTiter-Glo ATP luminescence, 72 h; Potency, µM (top dose mostly 46.1 µM), most hits filed as cytotoxic; 400,000 tested, 1.4% active; further: potency means the concentration at half of the fitted maximal effect; nearly all actives have a fitted effect of over 60% in size
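Multi-concentration cytotoxicity screen in KB-3-1 cells grown in DMEM lacking phenol red with 10% FBS. After 72 h at 37 °C with compound, ATP-dependent luminescence was recorded.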
Active calls of the source: *; i = inactive; u = inconclusive; x = not tested or not shown. Sampled rows, rich in hits. Any-hit rate of the full collection: about 8.8%. Unless noted, the call rests on the fitted dose curve; in most records, active means well fitted curve in the direction sought with a large enough effect; inconclusive means small, poorly fitted or top-dose-only effect, or another doubt; inactive means no such curve, though single readings can be large; an effect the other way counts as inactive or inconclusive. Unless noted, on the % scale 0 is the no-effect control and ±100 the full control effect.

SMILES	KB-V1 cytotox	HT1080-NT tox	IL1B secr inh	HT1080 IDH1KD tx	KB-3-1 cytotox
CCNC(=O)[C@H]1O[C@@H](n2cnc3c(N)ncnc32)[C@H](O)[C@@H]1O	i	7%	19	6%	i
COc1ccc(C2CC(=O)Oc3c2c(=O)oc2ccccc32)c(OC)c1OC (stereo not drawn)	i	x	x	x	u
Cc1nc2c(=O)n(C)c(=O)nc-2n(C)n1	6.5µM*	2.6µM*	-100*	1.3µM*	5.2µM*
CN1CCN(c2ccc([N+](=O)[O-])c(N/N=C3\CN4CCC3CC4)c2)CC1	i	-10%	u	-13%	i
C[C@]12CC[C@H](O)C[C@H]1CC[C@@H]1[C@@H]2C[C@@H](O)[C@]2(C)[C@@H](C3=CC(=O)OC3)CC[C@]12O	1.6µM*	2.1µM*	-66*	0.82µM*	1.3µM*
CCn1nc(-c2ccccc2)nc2c(=O)n(C)c(=O)nc1-2	i	4.1µM*	-114*	5.8µM*	5.2µM*
CCN(CC)c1ccc(C=C2C(=O)NC(=S)NC2=O)cc1	u	u	-97*	u	u
N#CC1=C(N)Oc2c(c(=O)sc3ccccc23)C1c1ccncc1 (stereo not drawn)	i	u	27	21µM*	u
COC(=O)Nc1nc2ccccc2[nH]1	3.7µM*	u	12	u	10µM*
ClC1=C(Cl)C2(Cl)C3C(Cl)C=CC3C1(Cl)C2(Cl)Cl (stereo not drawn)	i	24%	56	0%	i
CN(C)c1ccc(C=C2C(=O)NC(=O)NC2=O)cc1	i	17%	-5	6%	i
CCOc1cc(CNCCc2cccc(F)c2)ccc1OC	i	-13%	-9	-8%	i
CCCCOP(=O)(OCCCC)C(Nc1ccc(C(=O)OCC)cc1)c1ccncc1 (stereo not drawn)	i	u	-65*	-10%	i
COc1cc(OC)c(OC)cc1CNCCc1ccc2c(c1)OCO2	i	-19%	-10	-17%	i
COC(=O)C1=C(c2cc3ccccc3o2)C[C@@H]2CC[C@H]1N2C(=O)NC(C)C	i	0%	4	-6%	i
N#CC1=C(N)Oc2c(c(=O)oc3ccccc23)C1c1cccnc1 (stereo not drawn)	i	-12%	6	6%	u
O=C1NC(=O)N(c2ccccc2)C(=O)/C1=C/C=C/c1ccco1	u	18µM*	-100*	u	u
CCN(CC)P(=O)(c1nccn1C)N(CC)CC	i	5%	14	10%	i
COc1cc2c(cc1OC)-c1c(OC)c(OC)cc3c1[C@H](C2)N(C)CC3	13µM*	-2%	-1	-5%	u
CCOP(=S)(OCC)N1CC1	i	-2%	-4	-1%	i
Nc1ncnc2c1ncn2[C@@H]1O[C@H](COP(=O)(O)CP(=O)(O)O)[C@@H](O)[C@H]1O	15µM*	u	-1	-20%	i
Cc1cc(NC(=O)CSc2nc3c(c(=O)n2-c2ccc(Cl)cc2)SCC3)no1	i	u	-8	-30%	i
O=C1NC(=O)C(=Cc2ccc(OCCOc3ccc([N+](=O)[O-])cc3)cc2)C(=O)N1	u	3%	-59*	3%	i
COC(=O)C1=C(c2ccc(F)cc2F)C[C@@H]2CC[C@H]1N2C(=O)N1CCC(C)CC1	i	0%	9	-14%	i
O=C(NC1CN2CCC1CC2)c1cc(Cl)c([N+](=O)[O-])c2nc[nH]c12 (stereo not drawn)	i	6%	-104*	4%	i
CCOc1ccc(Cl)cc1CNCCc1ccc(F)cc1	i	u	-57*	-25%	i
Cc1cccc(C)c1NC1=NCCCCS1	i	9%	-1	11%	i
Cc1ccc2c(C)c3ccc4ccccc4c3c[n+]2c1	i	-29%	-66*	23µM*	u
CC(C)c1oc(=O)cc2c1[C@@H](O)[C@H]1OC(=O)[C@@]3(C)C[C@@H](O)[C@@H](O)[C@@]2(C)C13 (stereo partly drawn)	i	u	-8	10µM*	8.2µM*

From PubChem BioAssay
